# Beta apoptosis – blocks beta cell apoptosis | INS-1E cytokine-induced death, ATP luminescence, 48 h; percent of positive-control rescue, neutral wells zero | protection from apoptosis, % (concentration not given with the values) | 300,000 tested, 0.8% active | AID 435005;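 active = Every replicate reaches about 75%, or at least half do and their mean reaches it too, limit read from the data; inconclusive = At least half of replicates reach the limit but their mean does not; inactive = Under half of replicates reach the limit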;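 note: 0% = cytokine-treated negative control wells and 100% = positive control rescue; higher means more ATP so stronger rescue from cytokine killing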
# SKKanGAS inh – SKKanGAS growth inhibition; S. pyogenes SKKanGAS, kanamycin growth, BacTiter-Glo, 6 h; inhibition, % at 7.5 µM; 300,000 tested, 1.3% active;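 active = mean replicate score, as percent of positive control median, at least 50; inconclusive = mean below 50 but one replicate at or above 50; inactive = mean and every replicate below 50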;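 note: strain carries kanamycin resistance gene driven by streptokinase promoter and grows in 40 µg/ml kanamycin; loss of luminescence reflects streptokinase promoter inhibition or plain growth inhibition; 0% = median of DMSO wells and 100% = positive control at its reference dose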
# CSC inhib – cancer stem cell inhibition; inhibition, % at 7.5 µM; 300,000 tested, 1.1% active; cancer stem cell-like cells viability, luminescence; in the data active = inhibition above about 75%; inconclusive = no clear call, values can overlap the other calls; tested in HMLE shEcad cells
# NR3A LBD binder – modulators (binders) of human NR3A ligand-binding domain; NR3A LBD differential scanning fluorimetry, Tm shift; 0% = protein alone, 100% = glycine-bound protein; Tm shift relative to glycine control, % at 25 µM; 340,000 tested, 2.5% active; AID 1259313;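 active = melting temperature shift of at least 10% of the positive control shift, at one fixed dose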
# Mdm2 MdmX PPI – disrupts the human Mdm2-MdmX interaction; O15151+Q00987; 330,000 tested, 3% active; inhibition, % at 8 µM; AID 485346; SaOS-2 split-luciferase Mdm2/MdmX complementation, luminescence;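 active = inhibition of at least 50% at 8 µM in the primary screen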
# MPTP inh – blocks calcium-induced mitochondrial swelling. isolated mouse mitochondria, Ca2+ swelling absorbance, 30 min. inhibition, % at 10 µM. 360,000 tested, 1.4% active. AID 602449;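 active = inhibition of 50% or more, scaled per plate between neutral and stimulator controls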;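 note: 0% = DMSO wells given calcium and 100% = 1 mM EGTA wells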
# MPTP counter – Rhodamine 123 counter-screen of mitochondrial pore hits; shares compounds with MPTP inh; isolated mitochondria, membrane potential, Rhodamine 123 fluorescence; AID 624504; 5,000 tested, 78% active; inhibition, % at 10 µM; in the data active = inhibition above about 22%;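 note: 0% = DMSO vehicle and 100% = positive control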
# MPTP swell DR – MPTP inhibition, dose response swelling confirmation. shares compounds with MPTP inh. isolated mitochondria swelling, absorbance. IC50, µM. 780 tested, 58% active; in the data active = IC50 below about 20 µM
# MPTP counter DR – active in counter-screen for permeability transition pore inhibitors | shares compounds with MPTP inh | isolated mitochondria counterscreen, fluorescence read-out | IC50, µM | 780 tested, 49% active | AID 651564; in the data active = IC50 below about 80 µM
# The depositor's hits bear a star; ? = inconclusive; . = no result given. An excerpt weighted towards active compounds, which were near 6.9% of everything screened.
SMILES,Beta apoptosis,SKKanGAS inh,CSC inhib,NR3A LBD binder,Mdm2 MdmX PPI,MPTP inh,MPTP counter,others
COc1ccc(C2/C=C\CN(C(=O)Nc3ccc(C(F)(F)F)cc3)CC(=O)N2Cc2ccc(F)cc2)cc1 (centres undefined),81*,44,-5,-18,27,103*,100*,
N#Cc1ccccc1OCC(=O)N1CCN(S(=O)(=O)c2ccc(Cl)cc2)CC1,1,.,-7,2,-14,1,.,
O=C(COc1c(F)c(F)c(C(F)(F)F)c(F)c1F)Nc1ccc(N2CCOCC2)c(Cl)c1,5,6,32,11*,17,90*,78*,
Cc1nn(-c2ccccc2)c(N2CCCC2)c1/C=N/O,3,-3,-14,0,9,50*,0,MPTP swell DR=>100;MPTP counter DR=>80
CCOC(=O)CSc1nnc(Cc2ccc(OC)cc2)n1-c1ccccc1,-7,-1,-4,0,6,1,.,
Cc1cccc(N(C)S(=O)(=O)c2ccc3[nH]cc(C(=O)N4CCOCC4)c(=O)c3c2)c1,.,1,-17,-1,13,1,.,
CCCCOc1ccc(C(=O)OC2CC(C)N(C)CC2C)cc1 (centres undefined),-4,3,75,-1,27,83*,-6,MPTP swell DR=9.7*;MPTP counter DR=74*
CN1CCN(NC(=O)c2cc(-c3cccc(Cl)c3)nc3ccccc23)CC1,2,3,-5,1,18,2,.,
CCCCCc1c2c(cc(O)c1C(=O)O)OC(=O)c1cc(C(=O)CCCC)c(OC)cc1O2,.,.,.,-6,-6,95*,57*,
COc1cc(NC(=O)COC(=O)CNC(=O)C2CCCCC2)cc(OC)c1,1,.,.,2,17,-2,.,
C=CC[C@@H](CC(=O)N[C@@H](CO)Cc1ccccc1)C(=O)NC[C@H](OC(=O)[C@@H](CC=C)Cc1ccc(F)cc1)c1ccccc1,4,.,.,-6,49,0,.,
CN(C)c1ccc(NC(=O)Nc2cccc(Cl)c2)cc1,7,9,40,22*,-111,74*,72*,
CC(C)C(NC(=O)c1ccc(C(C)(C)C)cc1)C(=O)NCc1ccccn1 (centres undefined),-9,.,.,0,33,-1,.,
CC[C@H](C)Cc1cn([C@@H](CCCN=C(N)N)C(=O)NCCCCCCCCCCC(=O)N2CCNCC2)nn1,1,15,-13,0,3,86*,-15,MPTP swell DR=11*;MPTP counter DR=76*
O=C(Nc1ccc(Cl)cc1)Nc1ccccc1NS(=O)(=O)c1cccs1,-3,8,35,30*,21,82*,83*,
C=CCn1c(COc2ccc(F)cc2)nnc1SC(C)C(=O)NCC1CCCO1 (centres undefined),-4,.,.,2,-14,-2,.,
COc1ccc2c(c1)N(C[C@H](C)CN(C)C)c1ccccc1S2,.,.,.,3,.,67*,-16,MPTP swell DR=8.8*;MPTP counter DR=>80
CC(C)(C)c1cc(CCC(=O)NNC(=S)NC(=O)c2ccccc2)cc(C(C)(C)C)c1O,?,97*,43,-5,48,80*,13,
O=C(CSc1n[nH]c(-c2ccccc2Cl)n1)NC1CCCCC1,-6,1,-12,1,-30,0,.,
Cc1cc(O)c(-c2cc(C(=O)NCc3ccc4c(c3)OCO4)[nH]n2)cc1C,-1,-9,-3,-2,-17,8,.,
Cc1ccc(NNC(=O)C(O)(c2cccc(C(F)(F)F)c2)c2cccc(C(F)(F)F)c2)cc1,3,29,99*,26*,4,72*,69*,
CCOC(=O)c1sc(Nc2nc3c(OC)cccc3s2)nc1C,21,11,32,.,3,7,.,
S=C(NCc1cccnc1)Nc1cc(Cl)cc(Cl)c1,-12,-6,5,1,-1,82*,82*,
Cc1ccc(-c2nc(NC(=O)c3cc(C(C)(C)C)nn3C)sc2C)cc1Cl,33,35,57,1,38,2,.,
COc1cc(NC(=O)Cn2cnc(S(=O)(=O)N3CCC(C)CC3)c2)cc(OC)c1OC,.,-3,.,0,31,1,.,
SMILES,Beta apoptosis,SKKanGAS inh,CSC inhib,NR3A LBD binder,Mdm2 MdmX PPI,MPTP inh,MPTP counter,others
O=C(NCC1CCCO1)C1CC(=O)N(c2cccc(Cl)c2)C1 (centres undefined),.,1,-11,-2,4,-2,.,
Cn1nc(C(F)(F)F)c(-c2ccc(F)cc2)c1NC(=O)Nc1ccc(F)cc1,13,10,21,-1,5,74*,89*,
CCCN1CCN(C(=O)c2cc(COc3ccc4ncccc4c3)on2)CC1,40,3,-2,0,8,86*,56*,
CCCCNC(=O)[C@@](CC)(ONc1ccccc1C(F)(F)F)c1cccc2ccccc12,-1,.,29,0,23,1,.,
CCCn1c(CN2CCN(c3cccc(Cl)c3)CC2)nc2c1c(=O)n(C)c(=O)n2C,3,6,-1,-3,32,78*,80*,
COc1cc(NC(=S)Nc2ccc(OC(F)F)cc2)cc(OC)c1,2,1,-5,-26,-10,80*,76*,
O=C(CSc1nc2ccccc2s1)Nc1ccc(N2CCOCC2)c(Cl)c1,-3,-2,10,6,-29,90*,83*,
CC(C)(C)OC(=O)N[C@@H](Cc1ccccc1)C(=O)N[C@@H](CO)[C@H](O)[C@@H]1C[C@@H]1C(=O)NC1CC1,-2,1,14,-4,10,-1,.,
N#Cc1ccc(CNC(=O)N2CCOCC2)cc1,.,-2,.,.,23,.,.,
Cc1ccc(S(=O)(=O)Nc2cc(Cl)c(O)cc2C)cc1,-4,2,-7,-3,16,65*,13,MPTP swell DR=15*;MPTP counter DR=23*
Cc1noc(C)c1S(=O)(=O)N(C)C[C@H]1Oc2c(NC(=O)C3CCCCC3)cccc2C(=O)N([C@H](C)CO)C[C@@H]1C,-6,.,-26,-1,36,-2,.,
CCOc1ccc(Nc2nc(Cc3nnc(SCC(=O)c4ccc(C)c(C)c4)o3)cs2)cc1,97*,14,20,-4,15,83*,74*,
CN(C)S(=O)(=O)c1ccc(Nc2nc(C3CC3)nc3c2nnn3Cc2ccccc2Cl)cc1,88*,22,.,-2,19,62*,29*,
O=C(Nc1ccc(Br)cc1F)c1ccncc1,-1,-2,-6,0,17,-3,.,
Cc1cc(NC(=O)Nc2ccc(Cl)c(Cl)c2)no1,-1,-3,24,-3,0,82*,94*,
CCn1c(=O)c2ccccc2n2c(SCC(=O)N3CCCc4ccccc43)nnc12,-15,.,2,-1,24,54*,3,MPTP swell DR=>100;MPTP counter DR=>80
COc1ccc(CNC(=O)CN2C(=O)COc3ccc(S(=O)(=O)N4CCOCC4)cc32)cc1,-6,-1,-24,-1,3,-1,.,
O=C(Nc1ccc(C(F)(F)F)cc1)N1CCN(c2ccnc3cc(Cl)ccc23)CC1,11,53*,89*,10,14,79*,81*,
CCN(CC)c1ccc(S(=O)(=O)N2CCOCC2)cc1NC(=O)CSc1nnc(N)s1,-5,8,2,-1,12,-1,.,
COc1cccc(-c2cc(C(F)(F)F)n3ncc(C(=O)N4CCc5ccccc5C4)c3n2)c1,0,.,11,3,17,-2,.,
